Autofluor counter – compound fluorescence in toxin protease inhibitor counterscreen | compound autofluorescence counterscreen, microsphere flow cytometry; active compounds read high | fluorescence intensity (concentration not given with the values) | 360,000 tested, 3.1% active | AID 624483; in the data active means fluorescence intensity above about 16000; inconclusive means no clear call, values can overlap the other calls
Vc quorum ag-1 – inducers of Vibrio cholerae quorum light production without autoinducers, primary screen, BH1578 luxS cqsA deficient, single point | V. cholerae BH1578 lux reporter, luminescence, 6 h | activation, % at 18.7 µM | 350,000 tested, 0.16% active; in the data active means activation mostly above about 9.7%, no sharp cut-off; inconclusive means no clear call, values can overlap the other calls; inactive means mostly below about 3.7%
MazF activator – activators of E. coli MazEF toxin-antitoxin RNase, primary screen, biochemical, fluorescence, uHTS. 350,000 tested, 0.32% active. FAM/BHQ RNA-DNA oligo cleavage fluorescence, 5 h. activation, % at 20 µM. AID 504720, 2011; in the data active means activation above about 50%
BoNT F protease – BoNT/F light chain protease inhibitors, primary screen, biochemical, flow cytometry, MLPCN library; Multiplex microsphere protease cleavage assay; Botulinum neurotoxin type F light chain protease (Clostridium botulinum); 360,000 tested, 0.22% active; inhibition, % at 10 µM; in the data active means inhibition above about 35%, passing the limit was not always enough; inconclusive means no clear call, values can overlap the other calls; further: plate controls were buffer without enzyme for full effect and enzyme alone for no effect
BoNT A protease – BoNT/A light chain protease inhibitors, primary screen, biochemical, flow cytometry, MLPCN library | Botulinum neurotoxin type A light chain protease (Clostridium botulinum A str. ATCC 3502) | multiplex microsphere protease substrate cleavage | inhibition, % at 10 µM | 360,000 tested, 0.17% active | AID 588499, 2011; further: plate controls were buffer without enzyme for full effect and enzyme alone for no effect
Anthrax LF prot – Bacillus anthracis LF protease inhibitors, primary screen, biochemical, multiplex microsphere, MLPCN library | Lethal factor (Bacillus anthracis), P15917 | multiplex microsphere protease cleavage assay | inhibition, % at 10 µM | 360,000 tested, 0.12% active | AID 588501, 2011; further: plate controls were buffer without enzyme for full effect and enzyme alone for no effect
Target sequence (P15917 whole entry, looked up): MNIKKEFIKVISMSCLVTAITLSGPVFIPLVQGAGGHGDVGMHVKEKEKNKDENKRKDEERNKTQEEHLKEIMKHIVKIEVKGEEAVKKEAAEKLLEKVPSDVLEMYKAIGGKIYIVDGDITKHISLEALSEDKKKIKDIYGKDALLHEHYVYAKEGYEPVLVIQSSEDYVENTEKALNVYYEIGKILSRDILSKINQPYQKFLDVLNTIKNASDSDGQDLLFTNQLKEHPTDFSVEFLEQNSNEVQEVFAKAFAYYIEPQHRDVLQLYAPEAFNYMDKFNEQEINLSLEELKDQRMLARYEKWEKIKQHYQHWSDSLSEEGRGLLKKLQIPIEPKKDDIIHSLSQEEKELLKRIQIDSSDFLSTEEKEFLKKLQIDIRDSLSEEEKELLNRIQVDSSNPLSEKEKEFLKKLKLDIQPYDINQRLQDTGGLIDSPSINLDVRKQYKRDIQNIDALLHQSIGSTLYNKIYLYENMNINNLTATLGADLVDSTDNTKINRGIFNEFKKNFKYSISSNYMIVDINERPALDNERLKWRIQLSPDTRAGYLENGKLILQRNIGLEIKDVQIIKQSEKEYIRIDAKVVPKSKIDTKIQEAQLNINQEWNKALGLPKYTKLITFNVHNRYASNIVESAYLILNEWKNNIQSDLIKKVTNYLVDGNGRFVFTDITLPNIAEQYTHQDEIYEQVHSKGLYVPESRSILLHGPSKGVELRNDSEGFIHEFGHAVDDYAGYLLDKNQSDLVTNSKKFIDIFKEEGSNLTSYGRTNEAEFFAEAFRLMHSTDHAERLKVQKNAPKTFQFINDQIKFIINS
Vc quorum ag-2 – V. cholerae lux activation without autoinducers – BH1578 luxS cqsA deficient, cherry-pick, plate reader, dose response; shares compounds with Vc quorum ag-1; activation, % at 50 µM; V. cholerae BH1578 lux reporter, luminescence, 6 h; 620 tested, under 10 active; call rule not given here
An asterisk follows results filed as active; i = inactive; ? = inconclusive; / = no result given; + = active, no number. Sampled rows, rich in hits. Any-hit rate of the full collection: about 3.9%. Unless noted, no stated cut-off is given here; in the data, active means inhibition above about 30%; inconclusive means no clear call, values can overlap the other calls; inactive means below that.

SMILES | Autofluor counter | Vc quorum ag-1 | MazF activator | BoNT F protease | BoNT A protease | Anthrax LF prot | Vc quorum ag-2
O=C(COC(=O)C1CCN(c2ccc(C(F)(F)F)cn2)CC1)c1ccccc1 | 4382 | -14 | -2 | 5 | 6 | -5 | /
O=C(Nc1cccc(Cl)c1)Nc1ccccc1C(=O)O | 8318 | 0 | -4 | -30 | -8 | 5 | /
CN(C1CCCCC1)S(=O)(=O)CCNC(=O)c1ccccc1 | 6387 | 14 | 3 | 5 | 1 | 7 | 0
CCOC(=O)c1c(NC(=O)c2cccs2)sc(C)c1CC | 11711 | 114* | -12 | -7 | -2 | -2 | 1
Cc1ccc(NCN2C(=O)C3CC=C(Cl)CC3C2=O)cc1 (centres undefined) | 2906 | 1 | 2 | -3 | 0 | -1 | /
Cc1cc(C(=O)OCC(=O)NC2CCCCC2)c(C)o1 | / | 175* | 1 | / | / | / | 660
Cc1cc(C)c(S(=O)(=O)Nc2ccccn2)c(C)c1 | 4011 | 52* | 1 | 5 | -1 | -14 | 0
Cc1cc(C)c(S(=O)(=O)N2CCN(C(=O)c3ccc(-n4nc(C)c(Cl)c4C)cc3)CC2)c(C)c1 | 3940 | -2 | -2 | -7 | 0 | -3 | /
CCCNC(=O)COC(=O)/C=C/c1ccc(C)o1 | 3955 | + | 3 | -2 | 0 | 2 | i
COc1ccc(-c2noc(CCC(=O)N3CCN(c4cccc(C(F)(F)F)c4)CC3)n2)cc1 | 2468 | 25* | -3 | 12 | 1 | -1 | 0
Cc1ccc(Cn2ccc(NC(=O)c3cc(-c4ccc(Cl)cc4)on3)n2)cc1 | 15942 | i | -2 | 1 | ? | -4 | /
CCCCNC(=O)c1ccccc1NC(=O)CCSc1ccccc1 | 2306 | 12 | 4 | 1 | -1 | 0 | 0
CC(C)CCN1CC(C(=O)N2CCN(c3ccc(F)cc3)CC2)CC1=O (centres undefined) | 2807 | 17* | 5 | -4 | 1 | 2 | 0
C[C@@]12C(=O)N(Cc3ccc(Cl)cc3)CC(=O)N1[C@H]1c3ccccc3OC[C@@H]1[C@@H]2c1ccccc1 | 4069 | 0 | -8 | 0 | -1 | 4 | /
O=C(c1cccc(S(=O)(=O)N2CCN(c3ccc(F)cc3)CC2)c1)N1CCCC(C(F)(F)F)C1 (centres undefined) | ? | -4 | -3 | 5 | -1 | 6 | /
CN(C)C(CNC(=O)/C=C/c1cccc(Cl)c1)c1ccccc1 (centres undefined) | 4358 | 1 | -4 | -1 | 0 | 2 | /
CN1CCCC1CN1CCCC1 (centres undefined) | 6209 | / | / | -21 | -1 | -15 | /
CCN(CC)/C(=N\S(=O)(=O)c1ccccc1C)c1ccccc1 | 5685 | -4 | 13 | 0 | -2 | -4 | /
Cn1c(=O)n(C)c2cc(CNC(=O)[C@H]3O[C@@H](n4ccc(=O)[nH]c4=O)[C@H](O)[C@@H]3O)ccc21 | 4576 | / | / | -9 | 0 | 9 | /
CCCc1ccc2oc(C(=O)N(Cc3ccncc3)CC3CCCO3)c(C)c2c1 (centres undefined) | 5821 | 12 | -4 | -8 | 0 | 0 | 0
O=c1[nH]c2ccccc2n1Cc1ccc(Cl)cc1 | 2867 | 17* | -2 | 1 | 0 | 1 | 1
CSc1ccccc1NC(=O)COc1ccc(S(=O)(=O)N2CCCC2)cc1 | 22225* | 12 | 2 | -6 | -3 | 0 | 0
Cc1ccccc1-n1ccnc1SCC(=O)NCC1CCCO1 (centres undefined) | 5092 | 15* | -1 | 10 | 1 | 2 | 0
Nc1c(C2CCCCC2)c(=O)on1C(=O)c1ccccc1 | 3666 | i | 2 | -1 | 0 | -6 | /
Cc1ccccc1-n1nnnc1-c1ccccc1 | 23616* | 27 | 4 | -2 | -3 | -2 | 0
SMILES | Autofluor counter | Vc quorum ag-1 | MazF activator | BoNT F protease | BoNT A protease | Anthrax LF prot | Vc quorum ag-2
CCC(C)n1cnc2c(=O)oc3ccccc3c21 (centres undefined) | 9275 | 114* | 3 | -10 | -1 | -4 | 21
CC1CCCN(C(=O)Cn2c(-c3nonc3N)nc3ccccc32)C1 (centres undefined) | 18146* | 14 | 7 | 14 | 8 | 2 | 1
Cc1ccn2c(Cc3ccccc3)c(-c3ccc(F)cc3)nc2c1 | 3487 | 0 | -6 | 4 | 0 | -1 | /
COc1cc(OC)cc(-c2c(-c3cccs3)c3cc(-c4ccc(C(N)=O)cc4)ccc3n2C)c1 | 3450 | i | -15 | 0 | 0 | -1 | /
O=[N+]([O-])c1cc(/C=N\Nc2nc(-c3ccccc3)cs2)ccc1O | 4040 | 0 | -18 | -2 | 0 | -11 | /
CCOCCCNC(=O)C(NC(=O)c1cnccn1)c1ccc(C)cc1 (centres undefined) | 9424 | 28* | 3 | -1 | 0 | 4 | 2
CC(=O)Nc1ccc(S(=O)(=O)NC(C)C(=O)OCC(=O)Nc2ccc(F)cc2Cl)cc1 (centres undefined) | 3816 | i | 1 | 3 | 0 | -2 | /
CCN(C(=O)COc1ncnc2ccc(Br)cc12)C1CCS(=O)(=O)C1 (centres undefined) | 8842 | 17* | 5 | -3 | -1 | -3 | -1
C/C(=N/NC(=O)c1cc(-c2ccccc2)nc2c(Cl)cccc12)c1cccnc1 | 4424 | -1 | 5 | 7 | 2 | 2 | /
O=C(CCc1nc(-c2ccccc2)no1)N1CCCC1 | 4768 | 313* | 0 | -23 | 0 | -4 | 565
Cc1nc(=O)c(-c2ccccc2)c(C)n1CCCCCC(=O)O | 3192 | 17* | 6 | -4 | 0 | -12 | 0
COc1ccc(Cl)cc1N=Cc1c(O)c2ccccc2oc1=O | 3725 | i | -2 | ? | 7 | 0 | /
O=C(c1cc2cc(Cl)ccc2oc1=O)N1CCCC1 | 3240 | 7 | 3 | -6 | -1 | -1 | 0
Brc1cnc2nc(SC/C=C/c3ccccc3)[nH]c2c1 | 3188 | i | -6 | ? | 2 | 6 | /
Cc1nc(C(=O)Nc2ccc(Cl)cc2Cl)nn1-c1cc(OC(C)C)c(Cl)cc1Cl | 9951 | i | 1 | 7 | 0 | 6 | /
Cc1ccc(-c2nc3cc(Cl)ccc3o2)cc1 | / | i | 4 | / | / | / | /
CCOC(=O)C1(C)CCCN(C(=O)c2cccc(OC(F)(F)F)c2)C1 (centres undefined) | 2797 | -1 | / | 1 | 0 | -4 | /
CCCc1cc(C(=O)NNC(=S)NC2CCCCC2)cs1 | 4719 | 5 | 0 | -9 | -3 | 1 | /
COc1ccc(N2CCN(CC(=O)Nc3c(C)cc(C)cc3C)CC2)cc1 | 17139* | 12 | 0 | -2 | -2 | 3 | 0
CC(C)c1nn2c(=O)cc(O)nc2s1 | 2166 | 0 | -15 | -5 | 1 | -1 | /
CCOc1ccc(N(CCC#N)S(=O)(=O)c2ccc(OC)cc2)cc1 | 20566* | -2 | -5 | 5 | 7 | -11 | /

Screens (PubChem)
